ChEMBL document CHEMBL3433997, “St. Jude Leishmania screening dataset” (2016)

Assays:
Format in all cases: functional
[1] = biological target: Solute carrier family 2, facilitated glucose transporter member 1 (Homo sapiens) (UniProt P11166); experiment: ST_JUDE_LEISH: Cytotoxicity at 2uM final concentration against transgenic Leishmania Mexicana promastigotes LmGLUT1 that are glucose transport deficient and complemented with the human glucose transporter GLUT1. Activity is measured by DNA content using SYBR green in vitro
[2] = biological target: Hexose transporter 1 (Plasmodium falciparum) (UniProt O97467); experiment: ST_JUDE_LEISH: Cytotoxicity at 2uM final concentration against transgenic Leishmania Mexicana promastigotes LmPfHT that are glucose transport deficient and complemented with the Plasmodium falciparum hexose transporter. Activity is measured by DNA content using SYBR green in vitro
[3] = biological target: Glucose transporter (Leishmania mexicana) (UniProt O61059); experiment: ST_JUDE_LEISH: Cytotoxicity at 2uM final concentration against transgenic Leishmania Mexicana promastigotes LmGT2 that are glucose transport deficient and complemented with the L. Mexicana glucose transporter 2. Activity is measured by DNA content using SYBR green in vitro

Chain of Solute carrier family 2, facilitated glucose transporter member 1 (Homo sapiens) (P11166 whole entry): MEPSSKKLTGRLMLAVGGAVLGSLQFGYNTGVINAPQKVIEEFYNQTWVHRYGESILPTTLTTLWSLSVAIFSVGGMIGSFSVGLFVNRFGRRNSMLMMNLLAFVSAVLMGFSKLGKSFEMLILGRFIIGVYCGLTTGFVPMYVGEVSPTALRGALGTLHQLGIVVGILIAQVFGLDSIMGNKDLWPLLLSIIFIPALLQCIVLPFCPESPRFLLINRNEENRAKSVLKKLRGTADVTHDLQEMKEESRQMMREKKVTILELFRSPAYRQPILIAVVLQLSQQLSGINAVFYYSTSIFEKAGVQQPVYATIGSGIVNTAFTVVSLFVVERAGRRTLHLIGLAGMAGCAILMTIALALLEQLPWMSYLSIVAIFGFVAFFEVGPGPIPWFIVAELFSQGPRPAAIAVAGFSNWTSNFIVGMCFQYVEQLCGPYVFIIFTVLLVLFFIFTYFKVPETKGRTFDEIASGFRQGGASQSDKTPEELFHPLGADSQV

Row | Compound | inhibition [1] [%] | inhibition [2] [%] | inhibition [3] [%]
1 | O=C(Nc1ccccc1Cc1ccccc1)c1ccccc1[N+](=O)[O-] | -1.08 | -2.27 | -2.02
2 | O=S(=O)(Nc1ccc(CCN2CCCCC2CCN2CCCC2)cc1)c1ccc(-c2ccccc2)cc1 (stereo unspecified) | 9.09 | 14.3 | 3.63
3 | O=C(NC1CCN(CCC[C@]2(c3ccc(Cl)c(Cl)c3)CCCN(C(=O)c3ccccc3)C2)CC1)c1ccc(Cl)cc1 | -0.59 | -1.27 | -2.33
4 | CC(C)Oc1ccccc1-c1csc(C(=O)NCC2CCN(Cc3ccc(C(C)(C)C)cc3)C2)c1 (stereo unspecified) | 0.7 | 1.62 | -2.96
5 | c1cc(-c2ccc(CNC3CC3)cc2)cc(-c2nc3ccccc3[nH]2)c1 | 4.18 | 1.98 | 0.68
6 | CCOc1cc(C)ccc1N1CCN(CCN2CCC(NC(=O)c3ccc(-c4ccc(C#N)cc4)cc3)CC2)CC1 | 1.65 | 1.91 | 2.27
7 | O=C(Nc1ccc(Cl)c(-c2nc3ccccc3[nH]2)c1)c1ccc(-c2ccc(Cl)cc2)o1 | 2.63 | 4.17 | 1.89
8 | CCCN(Cc1nnc(-c2cccs2)o1)C(=O)CSc1nnnn1-c1cc(C)cc(C)c1 | 4.84 | 5.88 | 2.71
9 | Cc1cc(Cl)ccc1NC(=O)NCCCCCN1CCC(c2c[nH]c3ccccc23)CC1 | 11.4 | 14.9 | 10.4
10 | CC(C)=C(C(=O)OCc1ccccc1)N1C(=O)[C@@H](NC(c2ccccc2)(c2ccccc2)c2ccccc2)[C@H]1[S+]([O-])CC(=O)OC(C)(C)C (stereo partly specified) | 0.68 | -0.01 | 0.75
11 | Clc1cccc(C23N/C(=N\c4nc5ccccc5[nH]4)NC2(c2ccccc2)N/C(=N\c2nc4ccccc4[nH]2)N3)c1 (stereo unspecified) | 5.03 | 4.69 | 4.94
12 | CC(C)(C)c1ccc(CN2CCC(NC(=O)c3ccc(-c4cccc(F)c4)s3)CC2)cc1 | -0.34 | -2.33 | 2.67
13 | O=C(Nc1ccc(Cl)c(Cl)c1)Nc1ccc2nccc(N3CCNCC3)c2c1 | -0.16 | 0.06 | 0.13
14 | O=C(Nc1cccc(CN2CCCN(CC3CC3)CC2)c1)c1ccc(Cl)c(Cl)c1 | 10.8 | 10.2 | 12.6
15 | Fc1cccc(COc2ccc(-n3ccc4c(NCCCn5ccnc5)ncnc43)cc2Cl)n1 | 1.74 | 2.45 | 1.59
16 | O=C(Nc1cccc2ccccc12)N1CCC(NS(=O)(=O)c2cccc(C(F)(F)F)c2)CC1 | 0.57 | 0.62 | 0.91

Row | Compound | inhibition [1] [%] | inhibition [2] [%] | inhibition [3] [%]
17 | COc1cc2nc(NCCCN3CCCCC3)nc(NCc3ccccc3)c2cc1OC | 2.96 | 4.73 | -0.35
18 | CC(C)CCNC(=O)C1Cc2c([nH]c3cc(Cl)ccc23)C2(CCN(CCc3ccccc3)CC2)N1 (stereo unspecified) | 1.75 | 2.24 | 0.76
19 | CCCN(CCC)CC(O)COc1ccccc1C(=O)Nc1ccccc1 (stereo unspecified) | 1.49 | 1.09 | -5
20 | C=CC(=O)Nc1ccc(Cl)cc1C(O)c1ccccc1 (stereo unspecified) | 2.6 | 2.07 | 2.36
21 | COc1cccc(NC(=O)Nc2ccc(-c3oc(C(=O)NCC(c4ccccc4)N(C)C)cc3-c3ccncc3)cc2)c1 (stereo unspecified) | 5.08 | 3.73 | 3.18
22 | COc1ccc(-c2ccc(NC(=O)c3cccc(Cl)c3)cc2)cc1CN(C)CCO | 1.99 | 0.94 | -1.71
23 | CCOc1ccc2c(=NN=Cc3c4ccccc4cc4ccccc34)cc(C)[nH]c2c1 | 2.42 | 1.13 | 3.35
24 | CCN1CCC(N2CCC(C(=O)Nc3cccc(-c4cccc(Cl)c4)c3)CC2)CC1 | 0.8 | -1.24 | 2.7
25 | N#Cc1ccc(N/C(=N\c2ccc(-c3ccccc3)cc2)NCCc2c[nH]c3ccccc23)c(O)c1 | 9.42 | 8.49 | 8.99
26 | CC(C)CCN1CCCN(Cc2ccc(C(=O)Nc3ccc(F)c(F)c3)cc2)CC1 | 4.12 | 4.65 | 4.14
27 | CC(=O)N1N=C(c2ccc(Cl)cc2)Sc2c1nc(-c1ccccc1)n2C(C)=O | 2.66 | 1.84 | 2.48
28 | CCN(CC)/C(=N\CCCCCC/N=C(\NC(=N)c1ccc(Cl)cc1)N(CC)CC)NC(=N)c1ccc(Cl)cc1 | 1.79 | 2.4 | 2.59
29 | COc1ccc(CNC2Cc3ccccc3C2)cc1-c1cccc(S(=O)(=O)NCCN2CCCC2)c1 | 4.54 | 1.69 | 3.08
30 | Cc1ccnc(Nc2nc(-c3ccccn3)cs2)c1 | 10.1 | 22.4 | -2.74
31 | CS(=O)(=O)c1ccc(CNCc2ccc(-c3cccc(-c4nc5cc(F)ccc5[nH]4)c3)cc2)cc1 | 3.3 | 1.83 | 2.88
32 | O=C(Nc1ccc(S(=O)(=O)NCCCN2CCOCC2)cc1)c1cc(-c2ccccc2)[nH]n1 | 1.2 | 1.66 | 5.52
